Test results published in PubChem BioAssay (NCI).
The panel holds about 83,000 compounds, 20% with a hit somewhere; the sample as a whole holds those more often.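 Cell lines were cultured in 96-well plates, exposed to a single compound concentration, and assessed for percent growth 48 hours later.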 Values without a mark were called inactive. Active and inactive are the calls of the source. Rule for the calls: active = growth percent below 10; inactive = the rest.

What was measured:
Assay in all cases: NCI-60 one-dose screen, 48 h (100 = growth as untreated, 0 = no growth, -100 = all killed)
Settings in all cases: 10 µM unless noted
RPMI-8226 leukemia = system: RPMI-8226 leukemia
OVCAR-8 ovarian = system: OVCAR-8 ovarian
OVCAR-5 ovarian = system: OVCAR-5 ovarian
OVCAR-4 ovarian = system: OVCAR-4 ovarian
IGROV1 ovarian = system: IGROV1 ovarian
OVCAR-3 ovarian = system: OVCAR-3 ovarian
NCI/ADR-RES ovarian = system: NCI/ADR-RES ovarian
T-47D breast = system: T-47D breast
SK-OV-3 ovarian = system: SK-OV-3 ovarian
HS 578T breast = system: HS 578T breast

Compound	growth (RPMI-8226 leukemia)	growth (OVCAR-8 ovarian)	growth (OVCAR-5 ovarian)	growth (OVCAR-4 ovarian)	growth (IGROV1 ovarian)	growth (OVCAR-3 ovarian)	growth (NCI/ADR-RES ovarian)	growth (T-47D breast)	growth (SK-OV-3 ovarian)	growth (HS 578T breast)
COc1cc(C=C2C(=O)N(C)C(=O)N(C)C2=O)cc(CN2CCCCC2)c1O	104%	105%	96.9%	103%	104%	105%	105%	90.2%		
COCCN(C(=O)Cc1cccs1)C(C(=O)NCc1ccc(OC)cc1)c1ccc(C(C)C)cc1 (stereo unspecified)	93.2%	80.9%	106%			51.5%	73.8%	87%	87.5%	76.2%
O=C(Nc1ccc(F)c(Cl)c1)Nc1ccc(Cl)c(Cl)c1	65.8%	92.4%	114%		73.6%	61.1%	59.1%	85.5%	84.3%	72.4%
O=c1cc(-c2ccccc2)oc2cc(OCc3cn(Cc4ccc(F)cc4)nn3)cc(OCc3cn(Cc4ccc(F)cc4)nn3)c12	45.6%	12.7%	55.1%	-9.56% (active)	43.5%	21.2%	70.4%	40.6%		
c1ccc2cc3c(Nc4ccc(N5CCOCC5)cc4)ccnc3cc2c1	60.1%	94.3%	97%		89.5%	96%	91.1%	95.5%	107%	103%
O=C(Nc1ccsc1C(=O)NC1CCCCC1)c1ccc(F)cc1	70%	102%	98.3%		90.7%	111%	96.5%	102%	101%	105%
CCCCc1ccc(NS(=O)(=O)c2cc3c4c(c2)CCN4C(=O)CC3)cc1	21.9%	15.9%	52.5%		11.3%	32.2%	7.47% (active)	25.4%	30.8%	47.8%
O=C1/C(=C\c2ccc[nH]2)c2ccccc2N1c1ccccc1	94.4%	102%	87.9%	67.7%	84.5%	112%	90.2%	64.9%		
CCOC(=O)c1cc2c(n1Cc1cc(OC)c(OC)c(OC)c1)-c1oncc1CCC2	16.8%	16.6%	56.2%		33.3%	-22% (active)	3.55% (active)	74%	11.2%	18.2%
Cc1ccc(CN2CCC(C(=O)Nc3ccc(-c4cc5ccccc5[nH]4)cc3)CC2)o1	20.5%	53.3%	98.1%		61%	49.4%	44.3%	92.1%	107%	67%
CCOc1ccc(-c2nonc2NC(=O)c2cccc(C)c2)cc1OCC	9.09% (active)	79.5%	89.4%		68.3%	68.1%	67.5%	84.3%	96.2%	85.4%
COC(=O)c1cc2c(n1Cc1ccccc1)-c1oncc1CCC2	49.8%	76.7%	87.8%			65.2%	40.3%	74.9%	93.7%	78.2%
CCOC(=O)c1cc2c(n1Cc1ccccc1OC)-c1oncc1CCC2	14.9%	35.4%	69.5%			8.96% (active)	15%	38.6%	24.2%	10.9%
CCOC(=O)c1ccc2[nH]c(-c3ccccc3)cc(=O)c2c1	88.2%	97.6%	101%		92.5%	106%	102%	105%	112%	
CCN1CCN(c2cc(C)c3cc(NC(=O)c4ccc(OC)c(OC)c4)ccc3n2)CC1	16.7%	58.9%	88.7%		36.6%	12.5%	28.1%	58.4%	39.8%	32.6%
CCOC(=O)c1c(Cl)c2c(n1Cc1ccccc1)-c1oncc1CCC2	50.6%	84.3%	95.3%		75.1%	39.5%	43.5%	80.7%	95.2%	69.7%

Compound	growth (RPMI-8226 leukemia)	growth (OVCAR-8 ovarian)	growth (OVCAR-5 ovarian)	growth (OVCAR-4 ovarian)	growth (IGROV1 ovarian)	growth (OVCAR-3 ovarian)	growth (NCI/ADR-RES ovarian)	growth (T-47D breast)	growth (SK-OV-3 ovarian)	growth (HS 578T breast)
Oc1c(C(Nc2ccccn2)c2cccc(Oc3ccccc3)c2)ccc2cccnc12 (stereo unspecified)	-50.6% (active)	-85.2% (active)	-84.1% (active)	-96.7% (active)	-91.7% (active)	-96.6% (active)	-81.1% (active)	-71% (active)		
C[n+]1c2ccccc2nc2ccc(NCCO)cc21	66.8%	82.1%	102%		63.9%	79.2%	86.4%		112%	82.7%
c1ccc(-c2ccc(-c3nc4ccccc4[nH]3)cc2)cc1	51.2%	89.4%	106%		75.1%	86.2%	86.7%	86.6%	89.3%	94.5%
COc1ccc2c(c1)C=C1CSCC3=Cc4cc(OC)ccc4OC13O2	19.5%	25.4%		47.8%	31.6%	-6.42% (active)	-1.58% (active)	48.4%		-0.917% (active)
CCN(CC)c1cc(C)c2cc(NC(=O)c3cccc(OC)c3)ccc2n1	7.5% (active)	74.8%	98.3%		98.4%	74.8%	80.5%	70.8%		58.3%
COc1ccc(C2NCCc3c2[nH]c2ccccc32)cc1CN1CCN(c2ccc(F)cc2)CC1 (stereo unspecified)	-10% (active)	24.6%		65.3%		66.8%	54.7%	54.6%	88.8%	92.2%
COc1ccc(-c2nocc2-c2cccs2)cc1	124%	110%		99%	102%	108%	110%	75.7%	105%	91.1%
NC(=O)CSc1nc(-c2ccc(F)cc2)cc(-c2ccco2)n1	98.5%	98.1%		100%	94%	111%	105%	64.1%	102%	115%
COc1ccccc1N1C(=N)S/C(=C\c2ccc(OCc3ccccc3F)cc2)C1=O	70.1%	55.3%		87%	73.5%	86.7%	71.3%	66.8%	102%	86.7%
Cc1ccc(Cn2c(N3CCC(C(=O)NCc4cccs4)CC3)nc3ccccc32)cc1	73.7%	94.3%	107%			76.6%	86.2%	114%		79.9%
CCOC(=O)C1=C(C)N=c2s/c(=C\c3cc(Cl)ccc3O)c(=O)n2C1c1ccc(OC)cc1 (stereo unspecified)	78.6%	90.4%		94.7%	87.6%	95.5%	85.6%	82%	104%	117%
COc1c2ccoc2c(/C=C/C=O)c2oc(-c3ccccc3)cc(=O)c12	28%	26.1%		57.8%	80.5%	57.7%	32.4%	47%	96.3%	74.8%
CSc1nc2c(c(=O)[nH]1)N=C1c3ccccc3C(=O)C1C(c1ccccc1)N2 (stereo unspecified)	36.2%	61.3%		72.6%	17.4%	-12% (active)	38.3%	43.9%	64.3%	48.2%
COc1cc(C2C3=C(COC3=O)N(CCO)c3cc4c(cc32)CCC4)cc(OC)c1O (stereo unspecified)	32.2%	22.6%		38.2%	17.5%	-35.5% (active)	52.8%		37.7%	32%
CC(C)[C@H](NC(=O)Cn1cc(C(=O)O)nn1)C(=O)O	105%	98.1%		104%	111%	108%	106%	106%	106%	112%
COc1ccccc1N1CCN(C(CNS(=O)(=O)c2ccc(Cl)cc2)c2cccnc2)CC1 (stereo unspecified)	27.5%	100%	113%			75.4%	93.9%	102%	108%	
